The values that follow come from PubChem BioAssay (NCATS).

“And” between values parts separate entries of the source, which are not always exact repeats. Equal entries are not always repeated. Results filed as inconclusive are left out. The source made the active and inactive calls. Unless noted, calls come from the whole dose curve; as a rule, active = well fitted curve in the direction sought with a large enough effect; inconclusive = small, poorly fitted or top-dose-only effect, or another doubt; inactive = no such curve, though single readings can be large; an effect the other way counts as inactive or inconclusive.

Test [1] in a line: AP1 Signaling Pathway (AID 357; active = well fitted curve in either direction with a large enough effect, not every such curve was filed as active;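 note: ME-180 reporter cells stimulated with EGF at its EC50 level; % is set by controls: 0 for no effect and ±100 for the full control effect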). To be noted: ME-180 AP-1-bla reporter, EGF-induced, beta-lactamase ratio, 5 h. The method, boiled down:
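In this screen, ME-180 cells in Opti-MEM with 0.5% dialyzed FBS received EC50 EGF and compound titrations for 5 h. AP-1 reporter beta-lactamase was detected via CCF4 ratio, giving AC50 for positive and negative modulators.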

Test [2] deals with Cytochrome P450 1A2 (Homo sapiens) (UniProt P05177). In words: p450-cyp1a2 (AID 410; calls by dose curve;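 note: -100% = full effect of reference inhibitor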). To be noted: recombinant CYP1A2, luciferin-ME demethylation, luminescence; series mostly up to 57 µM. The method, boiled down:
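Luminescent readout of luciferin formed from Luciferin-ME by human CYP1A2; data normalized against complete inhibition by 57 uM furafylline. Enzyme 20nM, substrate 100uM at Km, 100mM KPO4 buffer, 60 min reaction at room temperature.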

Test [3] in a line: NFAT Signaling Pathway (AID 444; active = well fitted curve in either direction with a large enough effect, not every such curve was filed as active;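 note: carbachol stimulus at about its EC50 of 1 µM final; % is set by controls: 0 for no effect and ±100 for the full control effect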). To be noted: Jurkat NFAT-bla M1, carbachol, beta-lactamase ratio, 5 h. A digest of the protocol:
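Jurkat cells with NFAT-driven β-lactamase reporter and co-expressed M1 receptor, stimulated with carbachol (final 1 uM, ~EC50), compound titration, 5 h at 37 °C. CCF4 loaded 1 h at RT; 460/530 nm ratio gave %activity and AC50.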

Test [4] in a line: Stat Signaling Pathway (AID 446; active = well fitted curve in either direction with a large enough effect, not every such curve was filed as active;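 note: ME-180 cervical cancer cells given 40 pM IL-6 alongside compound; SIE-controlled beta-lactamase reporter measured as 460/530 nm FRET emission ratio; % is set by controls: 0 for no effect and ±100 for the full control effect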). The note with it: ME-180 SIE beta-lactamase reporter, IL-6 stimulated, 5 h. The method, boiled down:
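Screening format detects activators and inhibitors alike: ME-180 SIE-bla cells stimulated at 40 pM IL-6 for 5 hrs with compound, then dual-emission beta-lactamase read at 405 nm excitation.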

Test [5] deals with Mitogen-activated protein kinase 10 (Mus musculus) (UniProt Q61831). Put plainly: JNK3 AlphaScreen Assay (AID 530; active = well fitted curve in either direction with a large enough effect, not every such curve was filed as active;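 note: kinase came from lysate of stimulated human HepG2 cells; signal reports phosphorylation of biotinylated GST-cJun 1-79 at Ser73 with 10 µM ATP; % is set by controls: 0 for no effect and ±100 for the full control effect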). The note with it: JNK3 lysate, c-Jun phosphorylation; series mostly up to 57.1 µM. The method, boiled down: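 Pre-activated (IL-1β/TNFα) JNK3 in HepG2 lysates phosphorylates biotin-GST-cJun(1-79), 10 uM ATP; anti-phospho-cJun(Ser73) AlphaScreen read at room temperature, pH 7.6 Tris buffer. Compounds pre-incubated 15 min as titrations.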
Background: Alpha assays give light when donor and acceptor beads are brought close together.

Test [6] deals with 3',5'-cyclic-AMP phosphodiesterase 4B (Homo sapiens) (UniProt Q07343). Put plainly: qHTS Assay for Inhibitors of PDE-IV (AID 607; active = well fitted activation curve with a large enough effect in the main read-out, with a control signal flat, not every such curve was filed as active; note: % of control where 0% means no effect). To be noted: HEK293 ACTOne CNG channel cells, membrane potential fluorescence; series mostly up to 22.9 µM. The method, boiled down:
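The readout is membrane depolarisation from a cAMP-sensing CNG channel, detected with a potential dye at ex 535/em 590. Cells were HEK293-derived (endogenous PDE-IV) at 1000 cells/well, titrated up to 22.9 uM final.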
On the technique in general: Quantitative high-throughput screening tests each substance at several concentrations.

Test [7] concerns the target Guanine nucleotide-binding protein G(i) subunit alpha-1 (Homo sapiens) (UniProt P63096). In words: qHTS Assay for Inhibitors of RGS12 GoLoco Motif Activity (Green Fluorophore) (AID 879).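 Note: 0% = labeled peptide with Gαi1 and full inhibition = labeled peptide alone without protein; negative values mean loss of peptide binding seen as reduced polarization.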 To be noted: Galphai1/FITC-RGS12 GoLoco peptide, fluorescence polarization; series mostly up to 57.1 µM. A digest of the protocol:
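Fluorescence polarization assay: 50 nM Gαi1 with 10 nM FITC-labeled RGS12 GoLoco peptide in 10 mM Tris pH 7.5, 150 mM NaCl, 0.1 mM GDP, 0.05% NP40, 10 min at room temperature with compound.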

Test [8] concerns the target Pyruvate kinase (Leishmania mexicana) (UniProt Q27686). In words: qHTS Validation Assay for Inhibitors of Leishmania Mexicana Pyruvate Kinase (AID 945).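 Note: 0% = DMSO only neutral control wells.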 The note with it: purified L. mexicana pyruvate kinase, enzyme activity, E451W mutant enzyme; series mostly up to 57.5 µM. The method, boiled down:
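The enzyme is a highly purified E451W mutant of LmPYK used at 0.2 nM. It converts 0.5 mM PEP and 0.1 mM ADP over 1 h at room temperature; product ATP is quantified by luciferase luminescence relative to DMSO controls.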

The target of test [9] is Pyruvate kinase PKM (Homo sapiens) (UniProt P14618). In words: qHTS Assay for Activators of Human Muscle Pyruvate Kinase (AID 954; active = well fitted curve in the direction sought with a large enough effect, not every such curve was filed as active;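 note: 0% = uninhibited enzyme and -100% = no enzyme or full thiadiazolimine inhibition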). To be noted: purified human muscle pyruvate kinase, luciferase-coupled luminescence, 1 h; series mostly up to 57.5 µM. A digest of the protocol:
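Reaction: 0.1 nM purified PKM2 with 0.5 mM phosphoenolpyruvate and 0.1 mM ADP, room temperature, 1 h. Readout: luciferase-based ATP luminescence after stop reagent. Activators judged against a 0.3 nM enzyme column.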

Test [10] addresses alpha-glucosidase (Oryza sativa, rice) (UniProt Q653V4). In words: Counterscreen for Glucocerebrosidase Inhibitors: qHTS Assay for Rice alpha-Glucosidase at pH 5.0 (AID 997).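 Note: 0% = full activity with enzyme and -100% = basal without enzyme.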 The note with it: rice alpha-glucosidase enzyme activity; series mostly up to 76.9 µM. A digest of the protocol:
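Rice alpha-glucosidase (4 nM final) with 400 uM 4-methylumbelliferyl-alpha-D-glucopyranoside in citrate buffer pH 5.0, 20 min at room temperature, stopped at pH 10; fluorescence 365/440 nm, compounds 0.7 nM–77 uM, AC50 from Hill fits.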
For orientation: Counterscreens check selectivity or assay interference.

Test [11] in a line: qHTS Assay for Lipid Storage Modulators (AID 1519; calls by dose curve). The note with it: Drosophila S3 cells, BODIPY lipid droplet/cell ratio, laser cytometry, cells loaded with oleic acid. A digest of the protocol: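 Cells seeded at 5,000 per well were treated with compounds over a concentration series and loaded with oleic acid (400 uM, as added). Lipid droplet fluorescence (488 nm excitation, 500-530 nm channel) was read by laser-scanning cytometry and normalized to 20 uM Triacsin C.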

In test [12] the target is ATP-dependent 6-phosphofructokinase (Trypanosoma brucei brucei) (UniProt O15648). In words: qHTS Assay to Find Inhibitors of T. brucei phosphofructokinase: hit validation (AID 492961). To be noted: T. brucei PFK, ADP-Glo luminescence; series mostly up to 24.3 µM. A digest of the protocol:
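Inhibition of parasite PFK is measured as reduced ADP formation, quantified via luciferase after ATP depletion. Assay used 0.1 mM ATP, 0.5 mM F6P, 1.25 nM enzyme, 45 min incubation.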

Test [13] deals with Ubiquitin carboxyl-terminal hydrolase 1 (Homo sapiens) (UniProt O94782). Put plainly: Inhibitors of USP1/UAF1: Pilot qHTS (AID 504865).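 Note: rhodamine fluorescence freed from ubiquitin-rhodamine substrate followed over time; top concentration of the series differs between compounds; % is set by controls: 0 for no effect and ±100 for the full control effect; nearly all actives have a fitted effect of over 35% in size.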 The note with it: purified USP1/UAF1, Ub-rhodamine cleavage fluorescence; series mostly up to 54.9 µM. A digest of the protocol:
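Enzyme-free wells gave the negative control, while test wells held 1nM USP1/UAF1 preincubated with compound for 15 min at room temperature. Ub-Rho at 150nM final started the reaction, and fluorescence at 480/540 nm was recorded kinetically.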

For test [14], the target named is Luciferin 4-monooxygenase (Photinus pyralis) (UniProt P08659). In words: Biochemical firefly luciferase enzyme assay for NPC (AID 624030).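 Note: purified P. pyralis luciferase at 10 nM with luciferin and ATP substrate; 0% = DMSO and -100% = full luciferase inhibition by PTC124 control; nearly all actives have a fitted effect of over 70% in size.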 To be noted: purified P. pyralis luciferase, luminescence, 5 min; series mostly up to 58.6 µM. The method, boiled down: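 Purified P. pyralis luciferase at 10 nM in 50 mM Tris Acetate (final), luminescence read within 5 minutes of enzyme addition to compounds. Activity normalised to PTC124 versus DMSO; concentration-response curves classed by r2, magnitude and activity.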
Luciferin 4-monooxygenase (Photinus pyralis), sequence (P08659 whole entry, looked up): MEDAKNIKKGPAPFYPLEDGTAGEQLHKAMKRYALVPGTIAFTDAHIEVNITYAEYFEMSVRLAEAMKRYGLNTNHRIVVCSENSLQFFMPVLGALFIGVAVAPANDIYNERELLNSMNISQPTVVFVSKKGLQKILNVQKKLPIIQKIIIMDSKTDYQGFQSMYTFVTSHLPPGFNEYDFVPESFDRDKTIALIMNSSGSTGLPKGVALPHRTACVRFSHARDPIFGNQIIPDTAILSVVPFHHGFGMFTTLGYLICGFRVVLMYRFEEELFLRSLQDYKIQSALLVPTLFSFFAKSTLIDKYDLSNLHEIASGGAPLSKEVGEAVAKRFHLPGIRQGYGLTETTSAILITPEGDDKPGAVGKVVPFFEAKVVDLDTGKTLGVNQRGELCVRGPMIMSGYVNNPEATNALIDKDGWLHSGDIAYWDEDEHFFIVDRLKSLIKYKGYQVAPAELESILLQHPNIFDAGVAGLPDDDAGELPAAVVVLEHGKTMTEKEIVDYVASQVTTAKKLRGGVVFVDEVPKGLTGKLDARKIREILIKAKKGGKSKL

The nature of test [15]: qHTS profiling for inhibitors of Plasmodium falciparum proliferation (AID 504749).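 For activity, negative = inhibition: 0% = DMSO vehicle and full inhibition = artemisinin control.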 For all read-outs here: nearly all actives have a fitted effect of over 60% in size. Note: potency is the fitted concentration of half-maximal effect. To be noted: P. falciparum in erythrocytes, SYBR Green DNA, 72 h; for activity, negative = inhibition: at 28.7 µM (top of the series). A digest of the protocol:
(§1)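 P. falciparum-infected erythrocytes (0.3% parasitemia, 2.5% hematocrit) incubated with compound 72 h at 37 C, 5% CO2. Parasite DNA detected by SYBR Green after lysis, overnight at room temperature; normalised to 0.29 uM artemisinin and DMSO.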

The next test concerns AS120. The test is described as above. To be noted: P. falciparum in erythrocytes, SYBR Green DNA, 72 h; series mostly up to 28.7 µM. A digest of the protocol: as §1
The test system of a further test is CP238. The description is as above. The note with it: P. falciparum in erythrocytes, SYBR Green DNA, 72 h; series mostly up to 12.8 µM. The method, boiled down: as §1
The next test relates to FAB9. The test is described as above. The note with it: P. falciparum in erythrocytes, SYBR Green DNA, 72 h; series mostly up to 12.8 µM. The method, boiled down: as §1
For test [16], the target named is Glucocorticoid receptor (Homo sapiens) (UniProt P04150). In words: GR-EFC Redistribution (AID 451; calls by dose curve; note: potency is the fitted concentration of half-maximal effect). To be noted: CHO-K1 GR-EFC translocation, beta-gal luminescence, 2 h. The method, boiled down:
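CHO-K1 cells expressing nuclear EA and GR-ED fragments of b-gal; compounds titrated up to 46 uM final, 2 h at 37 C. GR nuclear translocation read as complemented b-gal luminescence after 1 h RT detection.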

Test [17] shares this target. Put plainly: GR-GFP Redistribution (AID 450;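 active = compounds whose dose series gives a full or clear partial fitted curve of increased nuclear translocation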; note: potency is the fitted concentration of half-maximal effect). The note with it: U2OS GR-GFP nuclear translocation, laser cytometry, 2 h.
Setting [18] is: measured here: cell count channel max response.
Setting [19] is: measured here: lipid channel max response.

Glucocorticoid receptor (Homo sapiens), sequence (P04150 whole entry, looked up, the tested form may be a part): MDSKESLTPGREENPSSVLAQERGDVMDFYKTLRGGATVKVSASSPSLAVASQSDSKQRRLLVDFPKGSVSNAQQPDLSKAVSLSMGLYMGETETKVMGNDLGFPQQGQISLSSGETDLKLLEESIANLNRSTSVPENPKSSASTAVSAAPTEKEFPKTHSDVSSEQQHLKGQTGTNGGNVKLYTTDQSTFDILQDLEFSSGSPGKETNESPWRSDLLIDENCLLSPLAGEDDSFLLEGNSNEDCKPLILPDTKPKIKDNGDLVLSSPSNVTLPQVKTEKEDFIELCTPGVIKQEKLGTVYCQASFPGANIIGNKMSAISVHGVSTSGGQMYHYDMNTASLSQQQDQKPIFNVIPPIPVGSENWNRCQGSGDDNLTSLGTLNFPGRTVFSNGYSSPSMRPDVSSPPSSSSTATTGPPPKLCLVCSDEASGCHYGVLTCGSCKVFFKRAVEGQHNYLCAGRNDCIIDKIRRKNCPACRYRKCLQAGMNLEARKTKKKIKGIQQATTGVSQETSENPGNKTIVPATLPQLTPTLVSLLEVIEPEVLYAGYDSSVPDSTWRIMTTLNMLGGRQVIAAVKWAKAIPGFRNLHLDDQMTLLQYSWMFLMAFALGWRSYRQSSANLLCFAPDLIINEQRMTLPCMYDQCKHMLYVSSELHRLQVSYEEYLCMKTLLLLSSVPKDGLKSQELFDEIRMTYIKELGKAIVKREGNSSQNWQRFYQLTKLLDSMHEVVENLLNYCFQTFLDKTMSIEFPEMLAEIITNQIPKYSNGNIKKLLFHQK
3',5'-cyclic-AMP phosphodiesterase 4B (Homo sapiens), sequence (Q07343 whole entry, looked up): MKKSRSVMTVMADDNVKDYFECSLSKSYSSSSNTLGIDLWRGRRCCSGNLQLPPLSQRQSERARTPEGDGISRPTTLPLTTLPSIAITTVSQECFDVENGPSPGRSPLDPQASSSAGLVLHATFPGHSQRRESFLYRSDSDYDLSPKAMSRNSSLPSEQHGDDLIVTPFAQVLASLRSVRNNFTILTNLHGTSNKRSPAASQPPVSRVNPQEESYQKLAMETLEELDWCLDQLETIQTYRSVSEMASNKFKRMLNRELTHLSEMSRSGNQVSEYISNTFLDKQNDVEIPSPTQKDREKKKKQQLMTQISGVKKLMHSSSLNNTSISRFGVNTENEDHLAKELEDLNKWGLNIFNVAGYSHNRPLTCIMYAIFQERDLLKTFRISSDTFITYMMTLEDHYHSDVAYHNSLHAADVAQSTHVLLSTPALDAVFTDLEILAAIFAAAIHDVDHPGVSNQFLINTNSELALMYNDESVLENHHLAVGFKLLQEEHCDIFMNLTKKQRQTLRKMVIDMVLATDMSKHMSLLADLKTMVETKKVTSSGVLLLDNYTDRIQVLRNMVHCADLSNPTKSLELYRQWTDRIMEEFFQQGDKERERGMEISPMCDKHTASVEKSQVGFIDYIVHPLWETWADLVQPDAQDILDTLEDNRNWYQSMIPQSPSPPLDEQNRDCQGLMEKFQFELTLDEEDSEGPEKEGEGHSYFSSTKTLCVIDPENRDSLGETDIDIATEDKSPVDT
Ubiquitin carboxyl-terminal hydrolase 1 (Homo sapiens), sequence (O94782 whole entry, looked up): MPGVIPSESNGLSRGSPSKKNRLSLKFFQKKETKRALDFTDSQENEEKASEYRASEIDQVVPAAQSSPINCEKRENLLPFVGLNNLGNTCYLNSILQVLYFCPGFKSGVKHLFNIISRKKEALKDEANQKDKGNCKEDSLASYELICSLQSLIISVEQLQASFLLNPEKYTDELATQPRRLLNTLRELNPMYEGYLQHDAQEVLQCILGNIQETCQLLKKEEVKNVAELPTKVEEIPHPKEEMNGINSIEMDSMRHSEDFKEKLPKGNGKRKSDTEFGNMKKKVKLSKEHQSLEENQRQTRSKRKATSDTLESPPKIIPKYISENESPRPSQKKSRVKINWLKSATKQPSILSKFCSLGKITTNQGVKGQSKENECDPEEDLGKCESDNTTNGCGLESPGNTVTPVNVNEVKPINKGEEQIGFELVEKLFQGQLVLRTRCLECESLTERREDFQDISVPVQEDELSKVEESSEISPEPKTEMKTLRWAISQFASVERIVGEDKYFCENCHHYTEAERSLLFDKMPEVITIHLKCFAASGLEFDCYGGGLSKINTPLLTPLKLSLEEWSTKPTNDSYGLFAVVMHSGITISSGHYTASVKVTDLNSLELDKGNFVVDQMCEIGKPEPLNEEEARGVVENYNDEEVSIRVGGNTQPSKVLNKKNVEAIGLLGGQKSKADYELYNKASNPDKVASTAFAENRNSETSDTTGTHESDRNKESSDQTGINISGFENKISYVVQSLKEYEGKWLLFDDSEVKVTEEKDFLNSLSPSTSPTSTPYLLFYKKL
Pyruvate kinase (Leishmania mexicana), sequence (Q27686 2-499 E452W): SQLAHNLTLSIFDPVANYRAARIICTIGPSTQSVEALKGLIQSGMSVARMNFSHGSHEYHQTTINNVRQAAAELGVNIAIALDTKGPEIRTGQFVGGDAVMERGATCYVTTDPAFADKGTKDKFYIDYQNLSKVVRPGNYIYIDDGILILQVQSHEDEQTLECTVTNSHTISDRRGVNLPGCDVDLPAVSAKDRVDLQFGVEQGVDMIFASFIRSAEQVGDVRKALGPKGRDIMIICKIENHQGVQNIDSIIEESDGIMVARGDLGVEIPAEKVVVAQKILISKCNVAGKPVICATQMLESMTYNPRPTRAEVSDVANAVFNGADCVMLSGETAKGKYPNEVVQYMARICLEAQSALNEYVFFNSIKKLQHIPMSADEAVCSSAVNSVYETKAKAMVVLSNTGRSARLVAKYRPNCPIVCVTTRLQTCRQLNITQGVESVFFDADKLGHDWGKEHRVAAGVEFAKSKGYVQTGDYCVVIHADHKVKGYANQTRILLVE
Cytochrome P450 1A2 (Homo sapiens), sequence (P05177 whole entry, looked up): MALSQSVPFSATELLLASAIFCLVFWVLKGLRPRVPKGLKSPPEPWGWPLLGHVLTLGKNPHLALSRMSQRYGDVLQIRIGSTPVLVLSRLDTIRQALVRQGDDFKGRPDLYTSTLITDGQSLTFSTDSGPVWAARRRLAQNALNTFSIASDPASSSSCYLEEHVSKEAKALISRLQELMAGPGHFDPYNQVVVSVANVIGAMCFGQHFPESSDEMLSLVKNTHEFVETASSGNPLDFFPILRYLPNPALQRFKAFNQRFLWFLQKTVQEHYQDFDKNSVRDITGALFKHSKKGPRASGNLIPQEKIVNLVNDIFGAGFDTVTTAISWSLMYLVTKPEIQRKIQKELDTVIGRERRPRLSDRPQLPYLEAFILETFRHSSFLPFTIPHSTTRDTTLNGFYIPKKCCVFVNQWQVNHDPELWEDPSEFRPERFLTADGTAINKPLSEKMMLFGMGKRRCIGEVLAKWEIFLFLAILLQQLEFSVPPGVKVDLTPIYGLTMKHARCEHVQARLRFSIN
Pyruvate kinase PKM (Homo sapiens), sequence (P14618 whole entry, looked up): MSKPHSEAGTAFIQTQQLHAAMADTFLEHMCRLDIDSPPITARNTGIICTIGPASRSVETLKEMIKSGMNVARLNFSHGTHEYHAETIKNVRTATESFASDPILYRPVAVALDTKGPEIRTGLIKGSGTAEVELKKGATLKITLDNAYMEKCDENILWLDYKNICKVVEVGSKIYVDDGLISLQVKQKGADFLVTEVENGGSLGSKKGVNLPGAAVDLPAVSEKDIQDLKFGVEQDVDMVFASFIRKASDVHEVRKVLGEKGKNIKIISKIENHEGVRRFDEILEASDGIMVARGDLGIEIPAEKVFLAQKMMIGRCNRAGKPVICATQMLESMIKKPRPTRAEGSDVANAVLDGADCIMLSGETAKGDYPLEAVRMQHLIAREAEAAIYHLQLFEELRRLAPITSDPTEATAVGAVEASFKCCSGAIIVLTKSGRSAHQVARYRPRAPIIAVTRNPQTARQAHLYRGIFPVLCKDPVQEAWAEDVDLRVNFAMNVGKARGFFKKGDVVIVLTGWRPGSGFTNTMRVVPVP
Guanine nucleotide-binding protein G(i) subunit alpha-1 (Homo sapiens), sequence (P63096 whole entry, looked up): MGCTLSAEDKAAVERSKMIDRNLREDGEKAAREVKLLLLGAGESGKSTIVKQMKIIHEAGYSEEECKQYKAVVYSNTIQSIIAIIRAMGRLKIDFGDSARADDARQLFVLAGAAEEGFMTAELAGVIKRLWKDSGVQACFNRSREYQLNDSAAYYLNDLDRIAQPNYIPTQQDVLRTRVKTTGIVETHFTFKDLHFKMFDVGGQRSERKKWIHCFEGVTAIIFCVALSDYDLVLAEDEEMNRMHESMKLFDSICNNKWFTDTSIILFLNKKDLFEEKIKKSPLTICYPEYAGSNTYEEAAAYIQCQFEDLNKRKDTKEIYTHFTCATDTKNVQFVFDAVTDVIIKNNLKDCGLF

For the compound `NC(=O)c1cc[n+](CC2=C(C(=O)O)N3C(=O)[C@@H](NC(=O)[C@H](c4ccccc4)S(=O)(=O)[O-])[C@@H]3SC2)cc1`, the activity change, negative = inhibition is 2.93% (inactive) in test [1] (at 17.2 µM (top of the series)); -7.21% (inactive) in test [1] (at 38 µM (top of the series)); 5.18% (inactive) in test [3] (at 17.2 µM (top of the series)); 3.09% (inactive) in [3] (at 38 µM (top of the series)); -1.52% (inactive) in test [11] (at 25.7 µM (top of the series)). The Potency result in test [2], in test [5], in [6], in [7] and in [13] was “inactive” in each case. The activity, negative = inhibition in test [4] (at 17.2 µM (top of the series)) was 0.394% (inactive); in test [4] (at 38 µM (top of the series)), 0.148% (inactive). For the same compound, the outcome in test [8], in test [9], in [10], in test [12] and in test [14] was inactive. Also, the max response in [11] (setting [18]) is -10.2%; in test [11] (setting [19]), -11.3%. In addition, the Potency in test [15] (parasite line A) was 3.55 µM (active); in test [15] (parasite line B) it was 3.55 µM (active); with AS120 it was 3.16 µM (active); with CP238, 3.55 µM (active); in the test on FAB9 it was 3.16 µM (active).
`O=C(c1cc(C(F)(F)F)cc(C(F)(F)F)c1)N1CCC2(CCCN(c3ccncc3)C2)CC1`: the activity, negative = inhibition in test [4] (at 7.69 µM (top of the series) unless noted) is 16.9% (inactive). Moreover, the Potency in test [16] is > 46 µM (inactive). For the same compound, the Potency entry in test [5] and in test [6] was “inactive” in each case. Also, the activity change, negative = inhibition in test [11] (at 57.5 µM (top of the series)) was 5.04% (inactive). Moreover, the max response in test [11] (setting [18]) stood at 8.86%; in test [11] (setting [19]), 16%.
For `O=c1c(-c2cccs2)nc2cnc(Oc3cccc(Cl)c3)nc2n1C1CC1`, the Potency in test [17] is > 9.22 µM (inactive). Besides, the Potency result in test [5] is “inactive”. Further, in test [11] (at 57.5 µM (top of the series)), the activity change, negative = inhibition was -23.5% (inactive). The figures for the max response in test [11] (setting [18]) and in [11] (setting [19]) were 0.533% and -23.3%, respectively.
On to `CCn1cc(C(=O)O)c(=O)c2cc(F)c(N3CCN[C@@H](C)C3)c(F)c21`, for which the activity change, negative = inhibition in test [1] (at 17.2 µM (top of the series)) is -0.628% (inactive); in [1] (at 38 µM (top of the series)), 12.1% (inactive); in test [3] (at 17.2 µM (top of the series)) it was -8.67% (inactive); in test [3] (at 38 µM (top of the series)), -2.78% (inactive); in [11] (at 25.7 µM (top of the series)), -0.691% (inactive). Also, the Potency entry (in test [2]; in test [5]; in test [6]; in test [7]; in test [13]; in the test on AS120) was “inactive” in each case. Also, the Potency result with CP238 and in the test on FAB9 was “inactive” throughout. The activity, negative = inhibition in test [4] (at 17.2 µM (top of the series)) was 9.73% (inactive); in [4] (at 38 µM (top of the series)) it was 26.7% (inactive); in test [15] (parasite line A) it was 5.09% (inactive); in [15] (parasite line B), 0.537% (inactive). Also, the Potency is > 46 µM (inactive) and > 20.6 µM (inactive) in [17]; > 46 µM (inactive) and > 20.6 µM (inactive) in test [16]. Moreover, the compound was called inactive in [8], in [9], in [10], in test [12] and in test [14]. Further, the max response in test [11] (setting [18]) is -2.23%; in test [11] (setting [19]), -3.89%.
Take `COc1ccc([C@H]2Sc3ccccc3N(CCN(C)C)C(=O)[C@H]2OC(C)=O)cc1`: the activity change, negative = inhibition was -10.4% (inactive) in test [1] (at 17.2 µM (top of the series)); -3.25% (inactive) in test [1] (at 38 µM (top of the series)); -5.79% (inactive) in test [3] (at 17.2 µM (top of the series)); -3.5% (inactive) in test [3] (at 38 µM (top of the series)); -1.07% (inactive) in test [11] (at 25.7 µM (top of the series)). Moreover, the Potency result in test [2], in [6] and in [13] was “inactive” in each case. For the same compound, the activity, negative = inhibition in test [4] (at 17.2 µM (top of the series)) was -1.38% (inactive); in test [4] (at 38 µM (top of the series)), 7.22% (inactive). Also, the Potency is > 46 µM (inactive) and > 20.6 µM (inactive) in test [17]; > 46 µM (inactive) and > 20.6 µM (inactive) in test [16]. Moreover, the call in [8], in test [9] and in [10] was inactive. Also, the figures for the max response in [11] (setting [18]) and in test [11] (setting [19]) were 7.03% and 9.95%, respectively.
